Results published in PubChem BioAssay (NCATS).
Inconclusive results are not listed. A number with no mark means an inactive call. Activity calls are given as the source filed them. Calls come from the whole dose curve; as a rule, active = well fitted inhibition curve with a large enough effect; inconclusive = small, poorly fitted or top-dose-only effect; inactive = no such curve, though single readings can be large or run the other way.

These compounds were tested on Zika virus NS2B-NS3 protease (linked construct) (assay: Primary screen NINDS Rhodamine qHTS for Zika virus inhibitors (AID 1347160; note: nearly all actives have a fitted effect of over 55% in size)). Conditions: purified NS2B-NS3 protease, Rhodamine110 substrate fluorescence; series mostly up to 57.1 µM; activity change, negative = inhibition: at the top concentration.
Method in brief: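 Purified NS2B-NS3 protease with the NS2B hydrophilic domain joined by a flexible linker (25 nM) in 10 mM Tris-HCl pH 8.0, 0.01% Tween 20, preincubated 15 min at RT with compound; Rhodamine110 peptide substrate 1.5 µM; fluorescence change over 15 min; 4-parameter Hill fit.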
% is set by controls: 0 for no effect and ±100 for the full control effect.

Structure (SMILES) | activity change, negative = inhibition | outcome
C[C@@](O)(COc1ccc(C#N)cc1)C(=O)Nc1ccc(C#N)c(C(F)(F)F)c1 | 24.3% | 
Cn1ncnc1COc1nn2c(-c3c(F)cccc3F)nnc2cc1C1CCC1 | 15.2% | 
C=C1[C@@H]2CC[C@@]3(C)[C@H](c4ccoc4)OC(=O)C[C@]13O[C@H]1CC(=O)C(C)(C)[C@H](C(OC(C)=O)C(=O)OC)[C@]12C (some centres undefined) | 6.54% [at 33.1 µM] | 
CC1C/C=C/C(O)C(O)CC/C=C/c2cc(O)cc(O)c2C(=O)O1 (centres undefined) | -7.75% [at 33.1 µM] | 
C[C@H]1O[C@@H](O[C@H]2C[C@@H](O)[C@]3(CO)C4C(CC[C@]3(O)C2)[C@@]2(O)CC[C@H](C3=CC(=O)OC3)[C@@]2(C)C[C@H]4O)[C@@H](O)[C@@H](O)[C@H]1O (some centres undefined) | 15% [at 15.1 µM] | 
CC[C@H]1CN2CC[C@H]1C[C@@H]2[C@@H](O)c1ccnc2ccc(OC)cc12 | 28.3% [at 33.1 µM] | 
CCC(C)(C#N)O[C@@H]1O[C@H](CO)[C@@H](O)[C@H](O)[C@H]1O (some centres undefined) | 27.5% | 
COC1CC(=O)C23C(=O)NC(CC(C)C)C2C(C)=C(C)C(OO)C3/C=C(\C)CCC(O)C1O (centres undefined) | -0.736% [at 33.1 µM] | 
COC1CC(O[C@H]2CC[C@@]3(C)C(=CCC4C3C(O)[C@@H](O)[C@]3(C)[C@@H](C(C)=O)CC[C@]43O)C2)OC(C)C1OC1CC(OC)C(OC2OC(C)C(O)C(O)C2O)C(C)O1 (some centres undefined) | 17.3% [at 15.1 µM] | 
CC(=O)OC12C(O)C(C)C3(O)C4C=C(C)C(=O)C4CC(CO)=CC3C1C2(C)C (centres undefined) |  | inactive [at 33.1 µM]
Cc1cn(C[C@H](N)C(=O)O)c(=O)n(Cc2cc(-c3ccccc3)sc2C(=O)O)c1=O | 8.5% | 
COC1CC(OC2CCC3(C)C(CCC4C3CCC3(C)C(C5=CC(=O)OC5)C(OC(C)=O)CC43O)C2)OC(C)C1OC1OC(CO)C(O)C(O)C1O (centres undefined) | -2.81% [at 15.1 µM] | 
CN1[C@@H]2CC[C@H]1CC(OC(=O)C1C=Nc3ccccc31)C2 (some centres undefined) | 5.25% | 
COc1cc(C(=O)O[C@H]2[C@@H]3C=CO[C@@H](O[C@@H]4O[C@H](CO)[C@@H](O)[C@H](O)[C@H]4O)[C@@H]3[C@@]3(CO)O[C@@H]23)ccc1O |  | inactive [at 33.1 µM]
C=C(CO)C(=O)O[C@H]1C/C(C)=C/CC/C(CO)=C/[C@H]2OC(=O)C(=C)[C@H]12 | 7.96% [at 33.1 µM] | 
CN1CCCC1CCOC(c1cc2nccc(C(=O)O)c2[nH]1)c1ccccc1Cl (centres undefined) | -2.03% | 
C/C=C(\C)C(=O)OC1CC2C(CC=C3CC(OC4CC(OC)C(OC5CC(OC)C(OC6OC(C)C(OC7OC(CO)C(O)C(O)C7O)C(OC)C6O)C(C)O5)C(C)O4)CCC32C)C2(O)CCC(C(C)=O)C12C (centres undefined) | 0.665% [at 15.1 µM] | 
CO[C@H]1[C@H](O)[C@H](O[C@H]2CC[C@]3(C)C4CC[C@]5(C)[C@H](C6=CC(=O)OC6)CC[C@]5(O)C4CC[C@@H]3C2)O[C@@H](C)[C@@H]1O (some centres undefined) | 9.54% [at 33.1 µM] | 
CCc1c(C(=O)C(N)=O)c2c(OCC(=O)OC)cccc2n1Cc1ccccc1 | 22.4% | 
Cc1c(Cl)cccc1S(=O)(=O)Nc1nc(CC(=O)N2CCN(C)CC2)cs1 | 28.9% | 

Structure (SMILES) | activity change, negative = inhibition | outcome
CCC1NC(=O)C2C(Cl)C(Cl)CN2C(=O)C(C(C)O)NC(=O)CC(c2ccccc2)NC(=O)C(CO)NC1=O (centres undefined) | -1.9% [at 15.1 µM] | 
COc1cc(CCNCc2ccccc2O)c(OC)cc1C#N | 40.7% | 
COCC1OC(=O)c2coc3c2C1(C)C1=C(C3=O)C2CCC(=O)C2(C)CC1O (centres undefined) | 21% [at 33.1 µM] | 
CC(N)Cc1c[nH]c2ccccc12 (centres undefined) | 33.7% | 
CN[C@H]1[C@H](O)[C@H](O[C@@H]2[C@@H](O)[C@H](O[C@H]3O[C@H]([C@H](C)O)[C@@H](O)[C@H](O)[C@H]3N)[C@@H](N)C[C@H]2N)OC[C@@]1(C)O | -6% | 
C/C=C(\C)C(=O)O[C@H]1[C@H](OC(C)=O)[C@]2(CO)[C@H](O)[C@H](O)[C@]3(C)C(=CCC4[C@@]5(C)CC[C@H](O[C@@H]6O[C@H](C(=O)O)[C@@H](O)[C@H](O[C@@H]7OC[C@H](O)[C@H](O[C@@H]8OC[C@H](O)[C@H](O)[C@H]8O)[C@H]7O)[C@H]6O[C@@H]6O[C@H](CO)[C@@H](O)[C@H](O)[C@H]6O)C(C)(C)C5CC[C@]43C)[C@@H]2CC1(C)C (some centres undefined) | 4.93% [at 10.7 µM] | 
CN1C(=O)c2ccccc2NC(=O)C1Cc1ccccc1 (centres undefined) |  | inactive
CCN1C[C@]2(OC(=O)c3ccccc3NC(C)=O)CC[C@H](OC)[C@@]34[C@@H]2C[C@@H]([C@@H]13)[C@@]1(O)C[C@H](OC)[C@H]2C[C@@H]4[C@]1(O)[C@H]2OC |  | inactive
COc1ccccc1CN[C@H]1C2CCN(CC2)[C@H]1C(c1ccccc1)c1ccccc1 | 49.2% | 
OC1(c2ccc(Cl)cc2)c2ccccc2C2=NCCN21 (centres undefined) |  | inactive
COC1C(O)C(OC2CCC3(C=O)C(CCC4C3CCC3(C)C(C5=CC(=O)OC5)CCC43O)C2)OC(C)C1OC1OC(CO)C(O)C(O)C1O (centres undefined) | 7.21% [at 15.1 µM] | 
Clc1ccc(N2C[C@H]3CC[C@@H](C2)N3)nn1 | 110% | 
C=C[C@H]1[C@H](O[C@@H]2O[C@H](CO)[C@@H](O)[C@H](O)[C@H]2O)OC=C2C(=O)OCC[C@H]21 | 1.49% [at 33.1 µM] | 
CC(=O)OC1CC(O)C2(C)C(CC(OC(C)=O)C3(C)C2CCC2(C)C(c4ccoc4)C(=O)C4OC423)C1(C)C (centres undefined) | 11.4% [at 33.1 µM] | 
COc1cc(C)[nH]c(=O)c1CNC(=O)c1c(C)n([C@H](C)C2CCOCC2)c2ccccc12 | 21.3% | 
CC1=C2C[C@H]3[C@@H](CC=C4C[C@@H](O)CC[C@@]43C)[C@@H]2CC[C@]12O[C@@H]1C[C@H](C)CN[C@H]1[C@H]2C | 8.46% | 
COC1C(O)C(C)OC(OC2C(CO)O[C@@H](O[C@@H]3CC4CCC5C(CC[C@]6(C)[C@@H](C7=CC(=O)OC7)CC[C@]56O)[C@@]4(C)[C@H](O)C3)C(O)C2O)C1O (some centres undefined) | -5.21% [at 15.1 µM] | 
CC(C)C1(OO)C=C2C(=O)CC3C(C)(C(=O)O)CCCC3(C)C2CC1 (centres undefined) |  | inactive [at 33.1 µM]
CCOc1ccccc1-n1c(C(C)N2CCN(C(=O)COc3ccc(Cl)cc3)CC2)nc2ccccc2c1=O (centres undefined) | 15.3% | 
